Results filed as inconclusive are left out. A call without a number means that no potency is given here. Active and inactive are the calls of the source. Calls come from the whole dose curve; as a rule, active = well fitted inhibition curve with a large enough effect; inconclusive = small, poorly fitted or top-dose-only effect; inactive = no such curve, though single readings can be large or run the other way. Where a SMILES comes first, the peptide text is derived from it. The star is where a group is joined. Cbz = O=C(OCc1ccccc1)*; CH2F = FC*
Key:
[1] = tested on: Zika virus NS2B-NS3 protease (linked construct); test: Primary screen NINDS Rhodamine qHTS for Zika virus inhibitors (AID 1347160)
Method in brief: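 Each compound, titrated, sat 15 min with 25 nM linked protease before 1.5 microM Rhodamine110 substrate went in. Fluorescence gain over the next 15 min, in pH 8.0 Tris with Tween 20, gave Hill-fitted curves.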

[2] = Tertiary RLuc qRT-PCR qHTS assay for Zika virus inhibitors (AID 1347169); note: top concentration of the series differs between compounds
Method in brief: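 Orthogonal cell-based infection assay using recombinant ZIKV-RLuc (Cambodian) in Vero cells; compound added prior to virus at MOI 1-2. Incubation lasts 48-72 hrs at 37 degrees C before live-cell Renilla substrate is added and luminescence measured.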
Note: nearly all actives have a fitted effect of over 55% in size.

Row | Compound | Potency [1] | Potency [2]
1 | C/C=C/C=C/C(=O)OC1CC/C=C/C(O)C(O)C(CCC)OC1=O (stereo unspecified) | inactive | –
2 | CC1(C)CC[C@]2(C(=O)O)CC[C@]3(C)C(=CCC4[C@@]5(C)CC[C@H](O)C(C)(C)C5CC[C@]43C)C2C1 (stereo partly specified) | inactive | –
3 | CC(C)Oc1ccc(-c2nc(-c3cccc4c3CCC4NCCC(=O)O)no2)cc1C#N (stereo unspecified) | inactive | –
4 | CCC(C)C(C(=O)O)N1Cc2c(OCC=C(C)C)c(C)c(OC)c(C(=O)O)c2C1=O (stereo unspecified) | inactive | –
5 | CC[C@@H]1[C@H]2CCCCN3C(=O)C[C@H]([C@@H]4[C@H]1OC(=O)[C@H]4C)[C@@H]23 | inactive | –
6 | C[C@@H]1CC[C@]2(C(=O)O)CC[C@]3(C)C(=CCC4[C@@]5(C)C[C@@H](O)[C@H](O)[C@@](C)(CO)C5CC[C@]43C)C2[C@H]1C (stereo partly specified) | inactive | –
7 | CC(=O)OC1C(O)/C(C)=C\C2C(OC(=O)c3ccccc3)C(C)CC2(OC(C)=O)C(OC(C)=O)C(C)/C=C/C(C)(C)C1OC(C)=O (stereo unspecified) | inactive | –
8 | O=C(Cn1c2ccccc2c2nc3n(c(=O)c21)CCS3)N1CCCC1 | inactive | –
9 | CC(=O)Nc1cccc2c1c(Sc1ccc(Cl)cc1)c(C)n2CC(=O)O | inactive | –
10 | CC(=O)OCC1=CCC2C(C)(C)CCCC2(C)C12CCC(C)(CC(=O)O)O2 (stereo unspecified) | inactive | –
11 | COc1cc(/C=C/CO[C@@H]2O[C@H](CO)[C@@H](O)[C@H](O)[C@H]2O)cc(OC)c1O[C@@H]1O[C@H](CO)[C@@H](O)[C@H](O)[C@H]1O | inactive | –
12 | CC12CC(c3ccoc3)OC(=O)C1CCC1(C)C2CCC(O)C1(C)O (stereo unspecified) | inactive | –
13 | CC/C=C\CC1C(CC(=O)O)CCC1OC1OC(CO)C(O)C(O)C1O (stereo unspecified) | inactive | –
14 | C/C=C(\C)C(=O)OC1CC2C(CC=C3CC(OC4CC(OC)C(OC5CC(OC)C(OC6CC(OC)C(OC7CC(OC)C(OC8CC(OC)C(OC9OC(CO)C(O)C(O)C9O)C(C)O8)C(C)O7)C(C)O6)C(C)O5)C(C)O4)CCC32C)C2(O)CCC(C(C)=O)C12C (stereo unspecified) | inactive | –
15 | C=C1C2(C)CC3C4(C)C=CC(=O)OC(C)(C)C4CCC3(C)C1(C(=O)OC)C(=O)C(C)(O)C2=O (stereo unspecified) | inactive | –
16 | C=C(COC(=O)CC(C)C)C1Cc2cc(C(C)=O)ccc2O1 (stereo unspecified) | inactive | –
17 | C/C=C(/C)C(=O)O[C@@H]1C[C@@H](OC(=O)/C(C)=C\C)[C@@]2(C)C3C(=O)C=C(C)C2C3C1(C)C | inactive | –
18 | CCOC(=O)C1=C(N)Oc2ccc(Cl)cc2C1C(C#N)C(=O)OCC (stereo unspecified) | inactive | –

Row | Compound | Potency [1] | Potency [2]
19 | CC1CC(=O)[C@]2(O)C(C(=O)OCCc3ccc(O)c(O)c3)=CO[C@@H](O[C@@H]3O[C@H](CO)[C@@H](O)[C@H](O)[C@H]3O)[C@H]12 (stereo partly specified) | inactive | –
20 | CC1=C(CC/C(C)=C/C(=O)O)[C@@]2(C)CCCC(C)(C)C2CC1=O (stereo partly specified) | inactive | –
21 | CC1OC(OC2C(OC(=O)[C@]34CCC(C)(C)C[C@H]3C3=CCC5[C@@]6(C)CC[C@H](OC7OC(C(=O)O)C(O)C(O)C7O)C(C)(C)C6CC[C@@]5(C)[C@]3(C)CC4O)OC(CO)C2O)C(O)C(O)C1OC1OCC(O)C(O)C1O (stereo partly specified) | inactive | –
22 | O=C(Nc1cc(-c2ccccc2)nn1-c1ccccc1F)c1ccc([N+](=O)[O-])cc1 | inactive | –
23 | CC/C=C\C(O)C(O)C1=C(C)C(=O)C2(O1)C(=O)NC(OC)(C(=O)c1ccccc1)C2O (stereo unspecified) | inactive | –
24 | C=C1CC2C(C)(CCC(=O)O)C(C(C)(C)O)CCC2(C)C2(C(=O)OC)C(=O)C(C)(O)C(=O)C12C (stereo unspecified) | inactive | –
25 | COC(=O)CC[C@H](NC(=O)[C@H](CC(C)C)NC(=O)OCc1ccccc1)C(=O)N[C@@H](Cc1cnc[nH]1)C(=O)N[C@@H](CC(=O)OC)C(=O)CF (Cbz-LE(OMe)HD(OMe)-CH2F) | inactive | –
26 | CC(=O)OC1CC2C(C)(C)C(=O)C=CC2(C)C2CC(=O)C3=C(CCC3C3=CC(O)OC3=O)C12C (stereo unspecified) | inactive | –
27 | CC1=CC(=O)C(=C(C)C)CC2C(C)(O)CCC12O (stereo unspecified) | inactive | –
28 | CC1=C2C(=O)C=C(CO)C2C2OC(=O)C(CS(=O)(=O)O)C2C(OC(=O)Cc2ccc(O)cc2)C1 (stereo unspecified) | inactive | –
29 | C=C1C(O)CC2C(C(=O)O)=COC(OC3OC(CO)C(O)C(O)C3OC(=O)/C=C\c3ccc(O)cc3)C12 (stereo unspecified) | inactive | –
30 | NC1(c2ccc(NC(=O)c3ccnc(-c4cc(C(=O)O)ccn4)c3)cc2)CC1 | inactive | –
31 | Cc1c(-c2ccc3c(c2)OCO3)oc2ccc(C(O)C(C)O)cc12 (stereo unspecified) | inactive | –
32 | CC(CNS(=O)(=O)C(C)C)c1ccc(-c2ccc(C#N)cc2)cc1 (stereo unspecified) | inactive | –
33 | CC(C)c1ccc2c(c1)C(=O)CC1C(C)(C(=O)O)CCCC21C (stereo unspecified) | inactive | –
34 | C=C(C)[C@@H]1CC[C@]2(CO)CC[C@]3(C)[C@H](CC[C@@H]4[C@@]5(C)CC[C@H](O)C(C)(C)[C@@H]5CC[C@]43C)[C@@H]12 | inactive | –
35 | CC1CC(=O)[C@]2(O)C(C(=O)OCCc3ccc(O)cc3)=CO[C@@H](O[C@@H]3O[C@H](CO)[C@@H](O)[C@H](O)[C@H]3O)[C@H]12 (stereo partly specified) | inactive | –
36 | CO[C@H]1c2cc(C(C)C)c(O)c(O)c2[C@@]23CCCC(C)(C)C2[C@@H]1OC3=O (stereo partly specified) | – | inactive
